PubChem BioAssay
Calls of active or inactive are those of the source. No rule for the calls is given here.

These compounds were tested on Aerobactin synthetase IucA (Klebsiella pneumoniae hvKP1) (assay: IucA enzyme inhibition, primary screen, biochemical, Spectrum library (AID 1346200;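 also: 100% = wells without compound and 0% = wells lacking enzyme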)). Conditions: malachite green pyrophosphate, A620, at 8 µM, hits give low values.

SMILES | activity remaining
Cc1cc(O)c2c(c1O)C(=O)c1c(O)cc(C)c(O)c1C2=O | 100% (inactive)
CC(=O)Oc1cc2c(c(C)c1OC(C)=O)CC=C1[C@@]2(C)CC[C@@]2(C)C3C[C@](C)(C(=O)O)CC[C@]3(C)CC[C@]12C (stereo not given in full) | 95.9% (inactive)
CC(=O)Oc1ccc(-c2cc(=O)c3c(OC(C)=O)cc(OC(C)=O)cc3o2)cc1 | 122% (inactive)
CC1(C)Oc2ccc3ccc(=O)oc3c2CC1O (stereo not given) | 88.1% (inactive)
CO[C@@H]1[C@@H](O[C@@H]2O[C@H](C)[C@@H](O[C@H]3C[C@@](C)(O)[C@H](O)[C@H](C)O3)[C@H](N(C)C)[C@H]2O)[C@@H](CC=O)C[C@@H](C)[C@@H](O[C@H]2CC[C@H](N(C)C)[C@@H](C)O2)/C=C/C=C/C[C@H](C)OC(=O)C[C@H]1O | 96.2% (inactive)
CC1(C)CC2C1CCC1(C)OC2(C)CCC1O (stereo not given) | 120% (inactive)
CNCc1ccccc1 | 108% (inactive)
CCCCC(CC)CN1CN(CC(CC)CCCC)CC(C)(N)C1 (stereo not given) | 89.7% (inactive)
CN(C)c1ccc(C(=C2C=CC(=[N+](C)C)C=C2)c2ccc(N(C)C)cc2)cc1 | 118% (inactive)
Oc1c(Br)cc(Br)c2cccnc12 | 113% (inactive)
CC[C@@H](C(=O)C(C)[C@@H](O)[C@H](C)CCc1ccc(C)c(O)c1C(=O)O)C1OC(CC)(C2CC[C@](O)(CC)[C@H](C)O2)C[C@@H]1C (stereo not given in full) | 111% (inactive)
C=C[C@@]1(C)CC(=O)[C@@]2(O)[C@](C)(O1)[C@@H](OC(C)=O)[C@@H](O)C1C(C)(C)CC[C@H](O)[C@@]12C (stereo not given in full) | 82.4% (inactive)
COc1cc(O)cc(/C=C/c2ccccc2)c1 | 104% (inactive)
CC(=O)N(O)CCCCCNC(=O)CCC(=O)N(O)CCCCCNC(=O)CCC(=O)N(O)CCCCCN | 117% (inactive)
O=C1C(CCS(=O)c2ccccc2)C(=O)N(c2ccccc2)N1c1ccccc1 (stereo not given) | 116% (inactive)
COc1ccc(-c2coc3c(O)c(OC)ccc3c2=O)cc1 | 115% (inactive)
COC(=O)C(O)c1ccccc1 (stereo not given) | 108% (inactive)
C=C1C2=CC(=O)O[C@@H](c3ccoc3)[C@]2(C)CCC1[C@@]1(C)C=CC(=O)C(C)(C)[C@@H]1CC(=O)OC (stereo not given in full) | 100% (inactive)
CC1O[C@@H](Oc2c(-c3ccc(O)c(O)c3)oc3cc(O)cc(O)c3c2=O)[C@H](O)[C@H](O)[C@H]1O (stereo not given in full) | 111% (inactive)
COc1cc(-c2coc3cc(O[C@@H]4O[C@H](CO)[C@@H](O)[C@H](O)[C@H]4O)c(OC)c(O)c3c2=O)cc(O)c1OC | 120% (inactive)

SMILES | activity remaining
C/C=C(/C)C(=O)O[C@@H]1[C@H](OC(C)=O)[C@@]2(CO)C(CC1(C)C)C1=CCC3[C@@]4(C)CC[C@H](O[C@@H]5O[C@H](C(=O)O)[C@@H](O[C@@H]6O[C@H](CO)[C@@H](O)[C@H](O)[C@H]6O)[C@H](O)[C@H]5O[C@@H]5O[C@H](CO)[C@@H](O)[C@H](O)[C@H]5O)[C@](C)(CO)C4CC[C@@]3(C)[C@]1(C)C[C@H]2O (stereo not given in full) | 119% (inactive)
Nc1ncnc2c1ncn2[C@@H]1O[C@H](CO)[C@@H](O)[C@@H]1O | 107% (inactive)
C/C1=C\CC(C)(C)/C=C/CC2(C)OC2CC1 (stereo not given) | 107% (inactive)
COC1=C(OC)C(=O)C(C/C=C(\C)CC/C=C(\C)CC/C=C(\C)CC/C=C(/C)CC/C=C(\C)CC/C=C(\C)CC/C=C(\C)CC/C=C(\C)CC/C=C(\C)CCC=C(C)C)=C(C)C1=O | 93% (inactive)
CC1(C)S[C@@H]2[C@H](NC(=O)[C@@H](N)c3ccc(O)cc3)C(=O)N2[C@H]1C(=O)O | 99.8% (inactive)
CN(C)CCOc1ccc(/C(=C(/CCCl)c2ccccc2)c2ccccc2)cc1 | 112% (inactive)
C=CC[C@@H]1/C=C(\C)C[C@H](C)C[C@H](OC)[C@H]2O[C@@](O)(C(=O)C(=O)N3CCCC[C@H]3C(=O)O[C@H](/C(C)=C/[C@@H]3CC[C@@H](O)[C@H](OC)C3)[C@H](C)[C@@H](O)CC1=O)[C@H](C)C[C@@H]2OC | 105% (inactive)
C[C@H](CC(=O)C(O)C(C)(C)O)[C@H]1C(=O)C[C@@]2(C)C3=CCC4C(C)(C)[C@@H](O[C@@H]5OC[C@@H](O)[C@H](O)[C@H]5O)CC[C@@]45C[C@@]35[C@@H](O)C[C@]12C (stereo not given in full) | 109% (inactive)
C=CCS(=O)C[C@H](N)C(=O)O (stereo not given in full) | 125% (inactive)
COc1cc(C(=O)NCc2ccc(OCCN(C)C)cc2)cc(OC)c1OC | 114% (inactive)
C=C1C2CC[C@@]3(C)[C@H](c4ccoc4)OC(=O)C[C@]13O[C@H]1CC(=O)C(C)(C)C(CC(=O)OC)C21C (stereo not given in full) | 124% (inactive)
CC(C)[C@@H]1CC[C@@H](C)C[C@H]1OC(=O)c1ccccc1 | 120% (inactive)
COC1=CC(=O)C(C(=O)c2ccccc2)=CC1=O | 93.6% (inactive)
CC1(C)CC2C1CCC1(C)OC1CCC2(C)O (stereo not given) | 120% (inactive)
CN[C@@H]1C(O)[C@@H](O[C@@H]2[C@@H](O)[C@H](O[C@H]3OC(CN)=CC[C@H]3N)[C@@H](N)C[C@H]2N)OC[C@]1(C)O (stereo not given in full) | 96.1% (inactive)
CC1=C(C(=O)O)N2C(=O)[C@@H](NC(=O)C(N)c3ccc(O)cc3)[C@H]2SC1 (stereo not given in full) | 103% (inactive)
Nc1ccc(C(=O)O)cc1 | 124% (inactive)
Cc1cc(O)cc(O)c1C(=O)O | 113% (inactive)
C[C@@H]1CC2C3CCC4=CC(=O)C=C[C@]4(C)[C@@]3(F)[C@@H](O)C[C@]2(C)[C@@]1(O)C(=O)COP(=O)(O)O (stereo not given in full) | 114% (inactive)
C=CCCCCCCCCCCCC(O)CC(O)COC(C)=O (stereo not given) (tested in a mixture with another compound) | 81.7% (inactive)
